Data: PubChem BioAssay (NCI)
The panel holds about 83,000 compounds, 20% with a hit somewhere; the sample as a whole holds those more often.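 Single-dose data. Exposure time 48 hours. Values below 10 considered active.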 The source made the active and inactive calls.

system: HL-60(TB) leukemia; assay: NCI-60 one-dose screen, 48 h (100 = growth as untreated, 0 = no growth, -100 = all killed); conditions: 10 µM unless noted

| SMILES | growth |
| --- | --- |
| O=C(Nc1nc(-c2ccccc2Cl)cs1)c1cc(-c2ccc(Cl)cc2)nc2ccc(Cl)cc12 | -21.9% (active) |
| CCOc1cc(Cl)c(C(C)NC(=O)c2cccc(OC)c2)cc1OCC (stereo not given) | -32.8% (active) |
| COc1cc(-c2n/c(=C\c3c(O)[nH]c4ccc(Cl)cc34)cc3c2=Nc2ccccc2-3)cc(OC)c1OC | 48.3% (inactive) |
| COc1ccc(C)cc1OC | 94.3% (inactive) |
| CO[C@@H]1[C@H](N(C)C(=O)c2ccccc2)C[C@@H]2O[C@]1(C)n1c3ccccc3c3c4c(c5c6ccccc6n2c5c31)C(=O)NC4=O | 78.9% (inactive) |
| CN(C)CCCN(CCC1CCCCC1)CCC1CCCCC1 | 30.1% (inactive) |
| NC(N)=N/N=C(\N=Nc1ccccc1)c1ccc(Cl)cc1 | -8.35% (active) |
| Cn1c(I)c(C#CCO[Si](C)(C)C(C)(C)C)c(=O)[nH]c1=O | -41.2% (active) |
| CCCCCCCCN1C(=O)/C(=c2\sc3n(c2=O)C2C(NN=3)N(CC)C(=O)N2CC)c2ccccc21 (stereo not given) | 114% (inactive) |
| O=C(NN1C(=O)c2cc(C(=O)O)c(C(=O)O)cc2C1=O)c1ccncc1 | 109% (inactive) |
| Clc1ncnc2nc[nH]c12 | 101% (inactive) |
| C[C@]12CCc3c(ccc4cc(O)ccc34)[C@@H]1CC[C@H]2O | 86.7% (inactive) |
| COc1cc([C@@H](CCO)C[C@H](C)c2ccc3ccccc3c2)cc(OC)c1OC | 6.14% (active) |
| CC(C)CSc1nc(Nc2ccccc2)c(C#N)c(-c2ccc(F)cc2)n1 | 73.4% (inactive) |
| O=C1NC(=O)/C(=C/c2ccc3nccc(-c4ccncc4)c3c2)S1 | -32.1% (active) |
